Assay [1] in a line: qHTS assay to identify small molecule antagonists of the estrogen related receptor (ERR) signaling pathway from Tox21 library - cell viability counter screen (AID 1224834). Further: nearly all actives have a fitted effect of over 30% in size. The essentials: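 CellTiter-Fluor fluorescence measured; ERR cells; 17.5 h compound incubation at 37 C; 30 min reagent step.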
The target of assay [2] is Luciferin 4-monooxygenase (Photinus pyralis) (UniProt P08659). Briefly: qHTS assay to identify small molecule inhibitors of firefly luciferase (AID 1224835). Further: nearly all actives have a fitted effect of over 25% in size. A digest of the protocol:
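Inhibition of purified Photinus luciferase is measured by luminescence. Substrate levels (D-luciferin, ATP) sit at their KM values. Each compound is tested in a concentration series.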
Background: qHTS replaces the single test concentration by a dilution series.

Assay [3] is described as follows: qHTS assay to identify small molecule agonists of the constitutive androstane receptor (CAR) signaling pathway - cell viability counter screen (AID 1224836). Further: nearly all actives have a fitted effect of over 45% in size. A digest of the protocol:
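HepG2 cells stably carrying hCAR and a CYP2B6-2.2kb reporter; 15-concentration compounds plus PK11195 (final 0.75 uM), 23 hr at 37 C/5% CO2. Viability read by CellTiter-Fluor fluorescence.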

Assay [4] in a line: qHTS assay to identify small molecule antagonists of the constitutive androstane receptor (CAR) signaling pathway - cell viability counter screen (AID 1224837). Further: nearly all actives have a fitted effect of over 45% in size. A digest of the protocol: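 Using CellTiter-Fluor, viability is scored in HepG2 cells stably carrying hCAR and a 2.2kb CYP2B6 reporter after 23 hr compound exposure across 15 concentrations, with CITCO present at 50 nM.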

Assay [5] addresses Nuclear receptor subfamily 1 group I member 3 (Homo sapiens) (UniProt Q14994). Briefly: qHTS assay to identify small molecule antagonists of the constitutive androstane receptor (CAR) signaling pathway (AID 1224838).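 Further: HepG2 cells stably expressing hCAR with CYP2B6 luciferase reporter stimulated by CITCO; nearly all actives have a fitted effect of over 40% in size.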 Further: potency means the concentration at half of the fitted maximal effect. The essentials: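 Reporter luminescence was quantified after 24 h exposure of hCAR/CYP2B6-2.2kb double-stable HepG2 cells to compounds at 15 concentrations in the presence of 50 nM CITCO final.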

Assay [6] concerns the target Thyrotropin receptor (Homo sapiens) (UniProt P16473). Briefly: qHTS assay to identify small molecule agonists of the thyroid stimulating hormone receptor (TSHR) signaling pathway (AID 1224843; calls by dose curve; further: nearly all actives have a fitted effect of over 45% in size). The essentials: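 HEK293 cells stably bearing the thyrotropin receptor were plated at 800 cells/well and challenged with compound (30 min, RT). Accumulated cAMP was quantified via cAMP-d2 competing for cryptate-tagged antibody.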

Assay [7] can be described thus: qHTS assay to identify small molecule agonists of the hypoxia (HIF-1) signaling pathway - cell viability counter screen (AID 1224844; calls by dose curve; further: nearly all actives have a fitted effect of over 50% in size; further: potency means the concentration at half of the fitted maximal effect). The essentials: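 Multiplexed with the HRE beta-lactamase assay, this viability read used CellTiter-Glo luminescence (30 min, RT) on HRE-bla ME-180 cells treated 17 hrs with compounds in 0.5% dialyzed FBS medium.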
Assay [8] in a line: qHTS assay to identify small molecule agonists of H2AX (AID 1224845; active means well fitted activation curve with a large enough effect in the signal ratio in the repeat runs, not every such curve was filed as active; the % refers to the signal ratio; further: potency means the concentration at half of the fitted maximal effect). A digest of the protocol: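 Phospho-H2AX Ser139 measured by HTRF (ex 320 nm; em 665 and 620 nm) after 24 hr antibody incubation. Compounds, 15 concentrations, 0.76% DMSO, were applied to CHO-K1 cells for 3hr at 37C before lysis.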
The nature of assay [9]: qHTS assay to identify small molecule agonists of the hypoxia (HIF-1) signaling pathway (AID 1224846; active means well fitted activation curve with a large enough effect in the signal ratio in the repeat runs, not every such curve was filed as active; the % refers to the signal ratio). The essentials: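 Hypoxia-pathway activation was scored as increased beta-lactamase from an HRE-controlled reporter in ME-180 cells; plated at 2,000 cells per well with 0.5% dialyzed FBS, they were exposed 17 hrs to compounds and then given CCF4-AM.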
A short description of assay [10]: qHTS assay to identify small molecule agonists of H2AX - cell viability counter screen (AID 1224847; calls by dose curve;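 further: wild-type CHO-K1 cells; top concentration of the series differs between compounds; nearly all actives have a fitted effect of over 30% in size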). A digest of the protocol: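 CHO-K1 cells plated overnight at 37C, then exposed 3 h at 37C to compounds at 15 concentrations (0.76% DMSO final). Viability by CellTiter-Glo luminescence after 30 min at room temperature.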
Assay [11] can be described thus: qHTS RealTime-Glo MT Cell Viability Assay in HepG2 cells - 24 hour (AID 1224867). Further: nearly all actives have a fitted effect of over 50% in size. A digest of the protocol: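 HepG2 cells (600/well) were dispensed with RealTime-Glo reagents, incubated 5 h at 37 °C, then treated with compounds in DMSO for up to 40 h. Nonlytic NanoLuc luminescence reflecting viable cells was read at each stated time point.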
A short description of assay [12]: qHTS RealTime-Glo MT Cell Viability Assay in HEK293 cells - 32 hour (AID 1224868). Further: nearly all actives have a fitted effect of over 50% in size. Further: potency means the concentration at half of the fitted maximal effect. A digest of the protocol:
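HEK293 cells seeded with NanoLuc/prosubstrate reagent, rested 5 h at 37 C, then dosed and kept at 37 C up to 40 h. Nonlytic real-time luminescence from viable cells read at 0, 8, 16, 24, 32 and 40 h.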

A short description of assay [13]: A CellTox Green Cytotoxicity Assay to monitor cytotoxicity in HEK293 cells - 0 hour (AID 1224869). Further: nearly all actives have a fitted effect of over 50% in size. A digest of the protocol:
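Seeding of HEK293 cells together with cytotoxicity dye preceded a 5 h incubation at 37 C/5% CO2. Test compounds in DMSO were then added and fluorescence monitored across 40 h.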

The nature of assay [14]: qHTS RealTime-Glo MT Cell Viability Assay in HepG2 cells - 40 hour (AID 1224870). Further: nearly all actives have a fitted effect of over 50% in size. The essentials:
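Real-time viability: cells seeded at 600 per well together with NanoLuc and cell-permeant prosubstrate, compounds added after 5 h incubation. Luminescence tracked at 0, 8, 16, 24, 32 and 40 h of exposure.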

The target of assay [15] is Nuclear receptor subfamily 1 group I member 3 (Homo sapiens) (UniProt Q14994). Nature of the assay: qHTS assay to identify small molecule agonists of the constitutive androstane receptor (CAR) signaling pathway (AID 1224839). Further: nearly all actives have a fitted effect of over 15% in size. A digest of the protocol:
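HepG2 cells stably co-transfected with hCAR and a CYP2B6-2.2kb luciferase reporter; compounds at 15 concentrations with 0.75 uM PK11195 present. After 24 hr at 37 C, luciferase read by ONE-Glo luminescence.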

Assay [16] in a line: qHTS assay to identify small molecule antagonists of the estrogen related receptor signaling pathway with the pleiotropic PPARgamma coactivator (PGC) from Tox21 10K library - cell viability counter screen (AID 1224840; active means well fitted cell-killing curve with a large enough effect in the repeat runs, not every such curve was filed as active; further: nearly all actives have a fitted effect of over 40% in size). A digest of the protocol:
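Here the PGC/ERR cells serve as a cytotoxicity control: they are exposed to compounds for 17.5 hours at 37 C, and live-cell signal is quantified using CellTiter-Fluor fluorescence.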

A short description of assay [17]: qHTS assay to identify small molecule antagonists of the estrogen related receptor signaling pathway with the pleiotropic PPARgamma coactivator (PGC) from Tox21 10K library (AID 1224841; call rule not given here). The essentials: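 Each well held 2,000 PGC/ERR cells, pre-incubated six hours (37 C, 5% CO2). Test substances in DMSO were added by pin tool and left for 18 h at 37 C before luciferase detection by One-Glo.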

A short description of assay [18]: qHTS assay to identify small molecule agonists of the estrogen related receptor signaling pathway with the pleiotropic PPARgamma coactivator (PGC) from Tox21 10K library (AID 1224842). Further: nearly all actives have a fitted effect of over 15% in size. The essentials:
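Luminescence from One-Glo (30 min, room temperature) measured after PGC/ERR cells had 18 h at 37 C with pinned compound (23 nL in DMSO). Cells had been seeded at 2,000 per well and pre-incubated 6 h.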

Assay [19] can be described thus: qHTS assay to identify small molecule antagonists of the estrogen related receptor (ERR) signaling pathway from Tox21 library (AID 1224848). Further: nearly all actives have a fitted effect of over 50% in size. The essentials:
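Reading was by luminescence 30 min after ONE-Glo addition. Before that, ERR cells at 2,000 per well had rested 6 h at 37 C/5% CO2 and then received pin-tooled compounds in DMSO for 18 h at 37 C.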

Assay [20] in a line: qHTS assay to identify small molecule agonists of the estrogen related receptor (ERR) signaling pathway from Tox21 library (AID 1224849; calls by dose curve; further: nearly all actives have a fitted effect of over 15% in size). The note with it: ERR reporter cell line, ONE-Glo luciferase, 18 h; at 92.4 µM (top of the series). The essentials:
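Six hours post-seeding at 37 C/5% CO2, ERR cells receive DMSO-solubilised compounds; after 18 h at 37 C, ONE-Glo reagent is applied and luminescence recorded.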

Several values for one entry are separate records, joined by “and”; a condition that tells them apart may be missing. Equal values may be shown once. Inconclusive results are not listed. Activity calls are given as the source filed them. Unless noted, the call rests on the fitted dose curve; in most records, active means well fitted curve in the direction sought with a large enough effect in the repeat runs; inconclusive means weak or mixed curves; inactive means no such curve, though single readings can be large; an effect the other way counts as inactive or inconclusive.
On the % scale 0 is the no-effect control and ±100 the full control effect.

Sequence of Luciferin 4-monooxygenase (Photinus pyralis) (P08659 whole entry, looked up): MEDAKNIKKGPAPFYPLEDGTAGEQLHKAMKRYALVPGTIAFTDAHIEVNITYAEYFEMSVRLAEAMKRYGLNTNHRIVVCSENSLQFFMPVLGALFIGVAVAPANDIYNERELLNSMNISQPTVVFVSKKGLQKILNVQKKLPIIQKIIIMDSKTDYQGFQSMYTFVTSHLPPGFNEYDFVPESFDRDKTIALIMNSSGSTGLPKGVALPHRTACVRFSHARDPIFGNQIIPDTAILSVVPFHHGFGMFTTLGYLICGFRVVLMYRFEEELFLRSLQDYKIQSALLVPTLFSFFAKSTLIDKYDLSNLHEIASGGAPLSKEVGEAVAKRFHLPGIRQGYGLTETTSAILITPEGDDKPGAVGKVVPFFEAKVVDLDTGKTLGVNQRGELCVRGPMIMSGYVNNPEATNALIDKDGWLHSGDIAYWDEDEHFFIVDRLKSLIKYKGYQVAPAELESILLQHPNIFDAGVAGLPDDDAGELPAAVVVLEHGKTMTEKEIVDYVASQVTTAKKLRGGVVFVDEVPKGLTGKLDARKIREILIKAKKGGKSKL
Sequence of Thyrotropin receptor (Homo sapiens) (P16473 whole entry, looked up): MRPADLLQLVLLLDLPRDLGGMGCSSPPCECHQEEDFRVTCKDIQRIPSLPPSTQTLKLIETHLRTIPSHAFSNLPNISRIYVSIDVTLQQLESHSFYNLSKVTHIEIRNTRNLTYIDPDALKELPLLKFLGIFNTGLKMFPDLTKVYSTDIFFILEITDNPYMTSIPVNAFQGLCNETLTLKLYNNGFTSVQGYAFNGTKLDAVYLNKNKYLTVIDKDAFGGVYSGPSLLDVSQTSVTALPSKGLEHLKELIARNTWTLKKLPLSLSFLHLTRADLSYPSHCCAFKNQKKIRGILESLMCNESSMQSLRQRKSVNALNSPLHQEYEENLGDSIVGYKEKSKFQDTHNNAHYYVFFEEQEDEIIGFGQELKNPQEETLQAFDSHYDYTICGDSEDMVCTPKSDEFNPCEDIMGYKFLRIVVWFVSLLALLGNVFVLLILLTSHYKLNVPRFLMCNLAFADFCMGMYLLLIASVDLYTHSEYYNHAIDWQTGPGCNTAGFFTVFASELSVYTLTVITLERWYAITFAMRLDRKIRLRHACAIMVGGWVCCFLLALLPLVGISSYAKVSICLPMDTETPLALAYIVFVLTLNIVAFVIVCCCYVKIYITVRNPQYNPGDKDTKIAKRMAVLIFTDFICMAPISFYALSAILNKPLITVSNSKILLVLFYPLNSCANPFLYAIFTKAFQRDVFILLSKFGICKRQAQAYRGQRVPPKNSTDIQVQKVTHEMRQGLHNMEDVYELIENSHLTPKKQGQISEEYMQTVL
Sequence of Nuclear receptor subfamily 1 group I member 3 (Homo sapiens) (Q14994 whole entry, looked up): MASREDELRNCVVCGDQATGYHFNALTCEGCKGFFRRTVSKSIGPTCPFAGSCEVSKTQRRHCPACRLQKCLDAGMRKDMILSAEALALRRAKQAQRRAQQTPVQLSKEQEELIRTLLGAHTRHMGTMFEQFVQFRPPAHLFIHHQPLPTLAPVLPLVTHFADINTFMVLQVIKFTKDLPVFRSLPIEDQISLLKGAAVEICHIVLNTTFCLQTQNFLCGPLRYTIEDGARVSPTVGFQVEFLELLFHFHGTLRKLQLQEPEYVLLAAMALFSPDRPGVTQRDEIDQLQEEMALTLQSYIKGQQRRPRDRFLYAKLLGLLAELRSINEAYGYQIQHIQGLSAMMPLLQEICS

Take `Oc1ccc(Cc2ccccc2O)cc1`: the Potency entry in assay [1], in [2], in assay [3], in assay [4], in assay [5] and in [6] was “inactive” in each case. Besides, the Potency result in [7], in [8], in assay [10], in assay [11], in [13] and in assay [14] was “inactive” each time. Further, the result in assay [9] was inactive. Further, the Potency in assay [12] was 19.7 µM (active).

In the case of `OC1CCCCC1`, the Potency entry in assay [1], in assay [2], in assay [3], in assay [4], in [5] and in assay [15] was “inactive” in each case. Besides, the Potency result in assay [16], in [7], in assay [8], in assay [10], in assay [11] and in [12] was “inactive” throughout. For the same compound, the Potency entry in assay [13] and in [14] was “inactive” each time. The compound was classed as inactive in assay [9].

On to `CCCOCC(C)O` (stereo not given), for which the Potency result in assay [1], in assay [2], in assay [3], in assay [4], in [16] and in assay [17] was “inactive” throughout. For the same compound, the Potency entry in assay [18], in [6], in assay [7], in assay [8], in [10] and in [19] was “inactive” in each case. Besides, the Potency entry in assay [11], in assay [12], in assay [13] and in assay [14] was “inactive” in each case. For the same compound, the call in [9] was inactive. Moreover, in assay [20], the activity change, positive = activation was 5.9% (inactive) and 6.38% (inactive).

Take `CC(=O)OCc1ccc2c(c1)OCO2`: the Potency entry in assay [1], in assay [2], in [3], in [4], in assay [5] and in assay [15] was “inactive” throughout. Further, the Potency result in assay [17], in [18], in assay [6], in assay [7], in assay [8] and in [10] was “inactive” each time. Further, the Potency result in [19], in [11], in assay [12], in assay [13] and in assay [14] was “inactive” in each case. For the same compound, the compound was called inactive in [9]. Moreover, the activity change, positive = activation in [20] was -6.11% (inactive) and 0.823% (inactive).

As to `NC(N)=S`, the Potency entry in assay [1], in assay [2], in assay [3], in assay [4], in [5] and in [15] was “inactive” throughout. For the same compound, the Potency result in [6], in [7], in assay [8], in assay [10], in assay [11] and in assay [12] was “inactive” each time. The Potency entry in [13] and in assay [14] was “inactive” each time. The result in assay [9] was inactive.

`NC(=O)c1ncn([C@@H]2O[C@H](CO)[C@@H](O)[C@H]2O)n1`: the Potency result in [1], in [2], in assay [3], in [4], in assay [15] and in assay [10] was “inactive” each time. Besides, the Potency entry in [11], in [12], in assay [13] and in assay [14] was “inactive” throughout. The Potency is 7.23 µM (active) in assay [5], 18.3 µM (active) in assay [7] and 53.2 µM (active) in assay [8].

In the case of `CC/C(C)=N/O`, the Potency entry in assay [1], in [2], in assay [3], in [4], in assay [5] and in assay [15] was “inactive” in each case. The Potency entry in assay [6], in [7], in [8], in assay [10], in assay [11] and in assay [12] was “inactive” throughout. The Potency entry in assay [13] and in assay [14] was “inactive” in each case. Moreover, the outcome in assay [9] was inactive.

As for `N#CCC(=O)O`, the Potency result in [1], in assay [2], in assay [3], in [4], in assay [5] and in assay [17] was “inactive” in each case. Moreover, the Potency entry in assay [18], in [6], in [7], in assay [8], in [10] and in assay [19] was “inactive” in each case. The Potency entry in assay [11], in assay [12], in [13] and in assay [14] was “inactive” each time. Moreover, in assay [9], the compound was called inactive. For the same compound, the activity change, positive = activation in assay [20] is 4.35% (inactive) and -0.59% (inactive).

Turning to `CC(=O)OC(C)(C)C1CC=C(C)CC1` (stereo not given), the Potency entry in assay [1], in assay [2], in [3], in assay [4], in assay [5] and in assay [15] was “inactive” in each case. Besides, the Potency result in [17], in [18], in assay [6], in assay [7], in [8] and in [10] was “inactive” throughout. For the same compound, the Potency result in [19], in [11], in assay [12], in [13] and in assay [14] was “inactive” each time. Moreover, in assay [9], the result was inactive. Besides, the activity change, positive = activation in assay [20] is 5.97% (inactive) and -1.38% (inactive).

Consider `CC/C=C(\C(=O)N[C@@H]1C(=O)N2C(C(=O)OCOC(=O)C(C)(C)C)=C(COC(N)=O)CS[C@H]12)c1csc(N)n1`, for which the Potency result in assay [1], in assay [2], in assay [3], in [4], in assay [5] and in [15] was “inactive” in each case. Besides, the Potency entry in [6], in assay [7], in assay [8], in assay [10], in assay [11] and in assay [12] was “inactive” throughout. Also, the Potency entry in assay [13] and in assay [14] was “inactive” throughout. The compound was classed as inactive in assay [9].

On to `CCCCCCCCO`, for which the Potency entry in assay [1], in assay [2], in assay [3], in assay [4], in assay [5] and in [15] was “inactive” in each case. Also, the Potency result in assay [6], in assay [7], in [8], in assay [10], in assay [11] and in [12] was “inactive” each time. Further, the Potency result in assay [13] and in assay [14] was “inactive” each time. For the same compound, in [9], the outcome was inactive.

As for `Nc1cccc(N)n1`, the Potency entry in assay [1], in assay [2], in [3], in assay [4], in [5] and in [15] was “inactive” each time. Moreover, the Potency entry in assay [16], in assay [7], in assay [10], in [11], in [12] and in assay [13] was “inactive” each time. Further, the Potency entry in assay [14] was “inactive”. Further, in assay [9], the compound was called inactive.

These data come from PubChem BioAssay (Tox21).
